# Measured values taken from the supplement of paper PMC6555819.
# System: PPARg homodimer (NR concentration 180 nM)
# Assay: PBM binding z-score (relative to random genomic background probes); higher = stronger binding; sequences stand for … in GC…GCGATTGACAGCGTAGAATGAAGG
# Outline: (§1)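 Binding z-scores take random background probes as their reference. They come from custom Agilent 4×180K protein-binding microarrays incubated 1 h with ligand-free nuclear receptor dimers, with antibodies against each partner (one per run) detecting binding. Scanned fluorescence was regression-normalized.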
row,Sequence,PBM binding z-score
1,CCTAGTTGGTCAGCAGGTCACACACCGGATATGA,2.23
2,TGAAGGAGGTTAAAGATCAGGGAACGTGGCGTCG,1.34
3,GCTAGCAGGCCAATTGGGTCACTCAATGACGGGC,-0.0833
4,TCAGACTGGTGAAGGTAACTCAGGTACGCAGTCG,-0.234
5,CAGCCTAGGTCACGGCCAGTATAGGAGGAACGTT,1.71
6,CTCGAAAGGTCGTGCTCAGGTGAGTAAACCAAAC,1.55
7,GCTTGAAGATCAAGGTTAAGAAAGACTAAGCTAA,-0.0355
8,CCTAGCAGGCCGGGGTCACTCAAGCATTTCGCTT,1.87
9,CAGCCTAGGTCAGGGCCACTATAGGAGGAACGTT,0.834
10,CCGACTGGAGCAAAGGTTACCATACTCAGTACGA,0.916
11,TGAATGAGGTTATAAGATCTGGGAACGTTGCAAA,0.305
12,GATACAGGGTCAGCTAGAGGCCAGGGTATGGAAA,2.74
13,ACACACAGGTGATGAAGGTAACTCAGGCTATCAT,0.0611
14,AGCTCTAGGTAAAGATAGTTCAGTGAATGCAAAT,0.456
15,CCTACTGGGCCAAAAAGGTCAATGATGCCGATAA,2.6
16,GCTCGGACGACAAGGTCAGAGCTTTGTCCGTAGA,0.248
17,GGAACGAGGGCAAAGTTGATAGCTTCTGTCGACG,0.712
18,ATATGTGGGTTACATCCGGGTCATTCAGGCTATG,2.37
19,CGAACTAGGTCATTGACAGGACTGTGAATAGTAA,1.48
20,TGAATGAGGTTATAAGATTAGGGAACGTTGCAAA,0.438

row,Sequence,PBM binding z-score
1,GCTAGTTGCTCAGTAAAAGGTCACACACCGGTCG,2.95
2,TTACCAAGGTGAGCTGAGGTCGTTAATCCAACTC,-0.219
3,ACAGACAGGTGAGTGAAGGTAACTCATCTGGACG,-1.01
4,GCGACTGGGGCATCAGCAGGTTATCATAACTTAA,0.000895
5,ACTATTAGTTGACTTAGGGTAACCGATACGACGC,0.663
6,TCTCGGAGGACAGGAAGGTCAGAGCTTTCCAGAG,0.357
7,CTGCCTAGGTCAGGGCCAGTATAGGAGGAACGTT,0.559
8,TGAATGAGGTTATAAAATCAGGGAACGTTGCAAA,0.289
9,ACAGACAGGTGATGAAGGTGACTCAGGCTATCAT,0.791
10,CGACCAAGGTCATAGGAGGTCAGTGAAGACAGAT,5.37
11,GTTACAGGGTCAGCTAGAGGCCAGAGTATGGAAA,2.41
12,CCTTACGGGTCACTGACAGGTTATACCATTTGGA,2.46
13,ATCTCTAGGTAAAGTTCAGTGAGAGATCGATAGA,1.57
14,ATCTCTAGGTAACAAATTCAGTGAAAGAGAGGAC,0.744
15,CGTCCAAGGTCAAGGTCAGTGTAAGAGACTCGAA,3.45
16,CGTACAAGGTCAGAGAGGTCAGTGAATGCCGAGT,3.94
17,ACTTACGGGTAAACGAGGTTATAGCACGCGTATA,0.611
18,GCTGCTAGGTCAGGTGGGTCAGCTAACGGGTACG,1.05
19,CCTACTGTGCCACGAAAGGTCATTGATTCAGTGA,3.62
20,CCTGCTAGGTCAATGGTCAGCAAAAGCAGCTCGC,0.701

# System: PXR:RXRa (NR concentration 270 nM, RXRa partner concentration 90 nM)
# Assay: as above
# Outline: as §1
row,Sequence,PBM binding z-score
1,CCTAGTTGGTCAGCAGGTCACACACCGGATATGA,2.42
2,TGAAGGAGGTTAAAGATCAGGGAACGTGGCGTCG,1.63
3,GCTAGCAGGCCAATTGGGTCACTCAATGACGGGC,0.184
4,TCAGACTGGTGAAGGTAACTCAGGTACGCAGTCG,0.0294
5,CAGCCTAGGTCACGGCCAGTATAGGAGGAACGTT,2.34
6,CTCGAAAGGTCGTGCTCAGGTGAGTAAACCAAAC,3.34
7,GCTTGAAGATCAAGGTTAAGAAAGACTAAGCTAA,0.112
8,CCTAGCAGGCCGGGGTCACTCAAGCATTTCGCTT,5.35
9,CAGCCTAGGTCAGGGCCACTATAGGAGGAACGTT,0.356
10,CCGACTGGAGCAAAGGTTACCATACTCAGTACGA,1.77
11,TGAATGAGGTTATAAGATCTGGGAACGTTGCAAA,0.714
12,GATACAGGGTCAGCTAGAGGCCAGGGTATGGAAA,2.94
13,ACACACAGGTGATGAAGGTAACTCAGGCTATCAT,-0.0363
14,AGCTCTAGGTAAAGATAGTTCAGTGAATGCAAAT,0.84
15,CCTACTGGGCCAAAAAGGTCAATGATGCCGATAA,3.47
16,GCTCGGACGACAAGGTCAGAGCTTTGTCCGTAGA,1.73
17,GGAACGAGGGCAAAGTTGATAGCTTCTGTCGACG,0.96
18,ATATGTGGGTTACATCCGGGTCATTCAGGCTATG,3.72
19,CGAACTAGGTCATTGACAGGACTGTGAATAGTAA,1.11
20,TGAATGAGGTTATAAGATTAGGGAACGTTGCAAA,0.788

row,Sequence,PBM binding z-score
1,GCTAGTTGCTCAGTAAAAGGTCACACACCGGTCG,4.84
2,TTACCAAGGTGAGCTGAGGTCGTTAATCCAACTC,4.5
3,ACAGACAGGTGAGTGAAGGTAACTCATCTGGACG,-0.3
4,GCGACTGGGGCATCAGCAGGTTATCATAACTTAA,0.377
5,ACTATTAGTTGACTTAGGGTAACCGATACGACGC,0.483
6,TCTCGGAGGACAGGAAGGTCAGAGCTTTCCAGAG,1.36
7,CTGCCTAGGTCAGGGCCAGTATAGGAGGAACGTT,0.208
8,TGAATGAGGTTATAAAATCAGGGAACGTTGCAAA,0.62
9,ACAGACAGGTGATGAAGGTGACTCAGGCTATCAT,0.114
10,CGACCAAGGTCATAGGAGGTCAGTGAAGACAGAT,6.88
11,GTTACAGGGTCAGCTAGAGGCCAGAGTATGGAAA,3.39
12,CCTTACGGGTCACTGACAGGTTATACCATTTGGA,3.75
13,ATCTCTAGGTAAAGTTCAGTGAGAGATCGATAGA,1.77
14,ATCTCTAGGTAACAAATTCAGTGAAAGAGAGGAC,0.225
15,CGTCCAAGGTCAAGGTCAGTGTAAGAGACTCGAA,5.09
16,CGTACAAGGTCAGAGAGGTCAGTGAATGCCGAGT,6.31
17,ACTTACGGGTAAACGAGGTTATAGCACGCGTATA,1.65
18,GCTGCTAGGTCAGGTGGGTCAGCTAACGGGTACG,1.28
19,CCTACTGTGCCACGAAAGGTCATTGATTCAGTGA,5.32
20,CCTGCTAGGTCAATGGTCAGCAAAAGCAGCTCGC,0.88
